Measured values: ChEMBL document CHEMBL3988442, “University of Dundee, Small-Polar-MMV Screening Library” (2021)
In all, about 53,000 compounds went through this assay and about 900 (1.7%) showed an effect of 50% or more. This excerpt belongs to a sample that is enriched for strong results.

system: Mycobacterium tuberculosis; assay: Cornell - Phenotypic assay to identify agents that inhibit growth of Mycobacterium tuberculosis; format: functional; set-up: scale not given: direction of the effect not stated beside the values; settings: 10 mM as filed; unlikely as a test dose

Row | SMILES | Percent Effect [%]
1 | Cc1nc(NCc2ccccc2)cc(C(C)Cn2nc(C)c(C)c2C)n1 (stereo unspecified) | 27.52
2 | CN1CCCC(c2nccnc2-c2cccc(C(F)(F)F)c2)C1 (stereo unspecified) | 32.41
3 | CC(C(=O)Nc1ccccc1Sc1ccccc1)S(C)(=O)=O (stereo unspecified) | 13.38
4 | Cc1cccc(NC(=O)N2CCC3(CCC(C(=O)N(C)C)O3)CC2)c1 (stereo unspecified) | -3.897
5 | CCC(C)(C)n1nnnc1C(c1cccs1)N1CCc2ccccc2C1 (stereo unspecified) | 77.94
6 | CN(Cc1noc(C(C)(C)C)n1)Cc1ccccc1N1CCCCC1 | 2.184
7 | OC[C@H]1CCCN1c1nccc(-c2c[nH]nc2C2CCCCC2)n1 | 4.191
8 | Cc1cc(N2CCC(Cc3ccccc3)CC2)nc(-c2ccncc2)n1 | 82.9
9 | Cc1cccc(C2CCCCCN2Cc2cn(C)nc2C)c1 (stereo unspecified) | 15.03
10 | CCc1cc(NCCN2CCNC2=O)n2nccc2n1 | -6.964
11 | CC(C)(C)S(=O)(=O)c1ccc(N2CCC(n3cncn3)CC2)cn1 | -14.59
12 | CN(C)[C@@H]1CN(Cc2ccccn2)C[C@H]1c1cn(C)c2ccccc12.Cl | 54.37
13 | OCCOc1cc(F)ccc1NCc1ccc(F)c(F)c1 | 11.25
14 | COc1ncccc1CN1Cc2nccn2CC(CN2CCCC2)C1 (stereo unspecified) | 6.883
15 | N#CC1COCCN1C(=O)c1cccc2cc[nH]c12 (stereo unspecified) | 15.8
16 | Fc1ccc(C2CCCN2Cc2nnnn2C2CC2)cc1 (stereo unspecified) | -22.59
17 | O=C(NCCn1ccnc1)N1CCN(Cc2cccs2)CC1 | -4.677
18 | Cc1nc(N)sc1C(=O)N1Cc2ccccc2OC2(CCOCC2)C1 | -56.78
19 | Cc1cc(N2CCC(CO)(CC3CCCCO3)CC2)nc2ccccc12 (stereo unspecified) | -1.855
20 | CCOc1cccc2c1OCC(C(=O)NS(=O)(=O)c1cccs1)=C2 | 19.94
21 | CCC(Nc1nc(C(C)C)nc2c1cnn2C)c1ccc(O)cc1 (stereo unspecified) | 1.347
22 | Cc1ccnn1CCC(=O)N1CCCC[C@@]2(C)[C@@H]1CCC(=O)N2C | -72.7

Row | SMILES | Percent Effect [%]
23 | Cc1noc(C)c1CCC(=O)N[C@@H]1CC[C@@H](Oc2cccnc2)[C@@H]1O | 15.37
24 | COc1ccc2nnc(C(=O)NC3CCCC3)nc2c1 | 60.2
25 | CN(CC(=O)NC(Cc1ccsc1)c1cccnc1)Cc1ccccn1.Cl (stereo unspecified) | -48.97
26 | CCc1nnc(CN(C)c2nccc(CCC(F)(F)F)n2)o1 | 6.8
27 | O=C(Nc1cccs1)NC(CCCO)c1ccccc1 (stereo unspecified) | 101.4
28 | CC(C)NC(=O)Cn1ccc2c(Cl)cccc21 | 18.88
29 | CN(C1CCCCC1)S(=O)(=O)N1CCN(Cc2ccco2)CC1 | 2.513
30 | Cc1cc(C)n(C2CN(c3ncnc4[nH]ccc34)C2)n1 | -54.22
31 | CCc1nc(CN(C)C(=O)CSC)no1 | 7.399
32 | Cc1cc(N(C)CC2COc3ccccc3O2)nc(C)n1 (stereo unspecified) | 22.34
33 | NC(=O)C1=NC2=NS(=O)(=O)c3ccccc3N2N1Cc1ccc(Br)cc1 | 106.5
34 | CCCNC(=O)c1cncc(CC2CCCN(C)C2)c1 (stereo unspecified) | -32.48
35 | CCc1c(C)nc(-n2nc(C3CC3)cc2NC(C)=O)[nH]c1=O | 9.536
36 | Cc1cnn(CC2CCCN2Cc2coc(-c3cccc(F)c3)n2)c1 (stereo unspecified) | 42.46
37 | CC(=O)N1CCCC1CCc1ccc(Cl)nn1 (stereo unspecified) | 30.13
38 | CCc1cccc2c(CC(=O)N(C)CCN(C)C)c(C)[nH]c12.O=C(O)CC(O)(CC(=O)O)C(=O)O | 51.84
39 | Cc1cc2nccc(C3CCCN(C(=O)c4ccccc4F)C3)n2n1 (stereo unspecified) | 8.36
40 | CC(Cn1ccnc1)NCc1csc2c1CCCC2 (stereo unspecified) | 52.3
41 | CN(CCOc1ccccc1F)C1CCOC1=O (stereo unspecified) | -18.35
42 | COCC(C)NC(=O)CCSc1ccc(F)cc1 (stereo unspecified) | -22.42
43 | COCCN1C(=O)CC(N2CCN(c3ccccc3)CC2)C1=O (stereo unspecified) | 12.26
44 | COC(=O)COn1c(SCC(=O)OC)nc2ccccc2c1=O | 102.5

Row | SMILES | Percent Effect [%]
45 | CCNC(=O)C1CCN(c2nccc(C3CCCC3)n2)C1 (stereo unspecified) | 13
46 | COCCC(=O)NCc1ccc(-c2ccccc2C(=O)O)nc1 | 47.85
47 | CNC(=O)NC(=O)CN1CCN(c2ccc(C(=O)OC)cc2)CC1C (stereo unspecified) | -3.666
48 | Cn1ccc(C(=O)Nc2nccn2Cc2ccccc2Cl)cc1=O | 51.57
49 | Cc1cccc(-c2nc(CN3CC(n4nc(C)cc4C)C3)no2)c1 | 18.28
50 | OCc1csc(N2C[C@@H](CN3CCCCCC3)[C@@H](CO)C2)n1 | -1.997
51 | COc1cccc(N2CCN(Cc3ccc4occc4c3)CC2=O)c1 | 21.65
52 | Cc1nn(C)cc1C(=O)Nc1cccc(CN2CCC(CO)CC2)c1 | -50.57
53 | COc1cccc2c1OCC(CNc1ccc(C)nn1)C2 (stereo unspecified) | 22.84
54 | N#Cc1cccnc1NCc1ccc(S(=O)(=O)NCC2CCCO2)cc1 (stereo unspecified) | -11.22
55 | CN1CCOC(C)(C(=O)N2CCN(C3CCCC3)CC2)C1 (stereo unspecified) | -58.81
56 | CC(=O)N1CCC(c2nccnc2CNC(=O)c2cc[nH]n2)CC1 | -11.98
57 | Cc1ccc(CN2CCC3(C2)C(=O)N(CC(C)C)c2ccccc23)s1 (stereo unspecified) | 50.09
58 | COc1cc(OC)cc(-c2noc(CC(N)c3ccccc3)n2)c1 (stereo unspecified) | 63.98
59 | Cc1cnc(NC(=O)c2csc(NCC(C)C)n2)s1 | 60.38
60 | O=C(O)C(F)(F)F.O=C(O)C(F)(F)F.c1cnc(N2CCO[C@H]3CN(Cc4ccsc4)C[C@H]32)nc1 | 5.511
61 | Cc1csc(CN2CC[C@H]3C[C@@H](c4nnc(C)[nH]4)O[C@@H]3C2)n1 | -4.039
62 | COCc1noc(-c2ccc(N(C)Cc3ncccc3C)nc2)n1 | 3.239
63 | O=C(c1n[nH]c(=O)c2ccccc12)N1CCCCC1c1ccn[nH]1 (stereo unspecified) | -33.63
64 | N#CCCCOc1cccnc1NC(=O)CC1CCCCC1 | -14.31
65 | CC(=O)N1CCCC(c2ccnc(N(C)C)n2)C1 (stereo unspecified) | -19.51
66 | FC(F)c1nnc2ccc(N3CCC4(CCCCC4)C3)nn12 | 52.01
